Source: PubChem BioAssay (NCI)
Values joined by “and” are separate entries in the source; they are usually repeats but may differ in a detail not shown here. Identical values can stand only once. About 79,000 compounds went through this panel and 15% of them were active in at least one assay; those are over-represented in the sample as a whole. Values without a mark were called inactive. Active and inactive are the calls of the source. Rule as the data show it: active = growth inhibition above about 70%; inactive = the rest.

Legend:
[1] = NCI Yeast Anticancer Drug Screen. Data for the rad50 strain (AID 155);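 also: 0% = growth of vehicle-only cultures of the same strain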; details: S. cerevisiae rad50 strain growth inhibition, hits give high values; at 50.0 µM unless noted
In short: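 Compounds were tested on a yeast strain with an engineered DNA damage repair alteration; the reported value is growth inhibition normalised to vehicle treatment.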

[2] = NCI Yeast Anticancer Drug Screen. Data for the mec2-1 strain (AID 157); details: S. cerevisiae mec2-1 strain, hits give high values; at 50.0 µM unless noted
In short: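 mec2-1 yeast strain, carrying an alteration in DNA damage repair or cell cycle control, was exposed to compounds; growth inhibition was measured relative to vehicle-treated controls.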

[3] = NCI Yeast Anticancer Drug Screen. Data for the sgs1 mgt1 strain (AID 161);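 also: 0% = growth of cultures given vehicle only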; details: S. cerevisiae sgs1 mgt1 strain, hits give high values; at 50.0 µM unless noted
In short: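 Compounds are added to genetically altered yeast, and growth is compared with cultures given vehicle alone to give percent inhibition.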

[4] = NCI Yeast Anticancer Drug Screen. Data for the cln2 rad14 strain (AID 165);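 also: 0% = growth equal to vehicle treated cultures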; details: S. cerevisiae cln2 rad14 strain, hits give high values; at 50.0 µM unless noted
In short: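 Yeast carrying cln2 and rad14 alterations (cell cycle control and DNA damage repair) were exposed to compounds. Growth inhibition was measured against vehicle-treated controls.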

[5] = NCI Yeast Anticancer Drug Screen. Data for the bub3 strain (AID 167); details: S. cerevisiae bub3 mutant strain, hits give high values; at 50.0 µM unless noted
In short: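 Growth of a checkpoint-deficient yeast mutant is measured after compound exposure. Values represent inhibition relative to vehicle.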

[6] = NCI Yeast Anticancer Drug Screen. Data for the mlh1 rad18 strain (AID 175); details: S. cerevisiae mlh1 rad18 strain growth inhibition, hits give high values; at 50.0 µM unless noted
In short: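 Growth inhibition of the yeast strain was measured after compound exposure and expressed relative to vehicle-treated controls. The strain carries defined defects in DNA damage repair.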

SMILES	growth inhibition [1]	growth inhibition [2]	growth inhibition [3]	growth inhibition [4]	growth inhibition [5]	growth inhibition [6]
Cc1[nH]c2c(ccc3c2ccc2c(=O)c(C)c(C)[nH]c23)c(=O)c1C	-2.05%	-7.45%	-4.35%	-29%	-0.3%	2.3%
CCCCOC(=O)NC(=O)c1cn(CCCOC(=O)NCCCCCCNC(=O)OCCCn2cc(C(=O)NC(=O)OCCCC)c(=O)[nH]c2=O)c(=O)[nH]c1=O	-1.1%	2.75%	-4.2%	24.6%	-6.35%	-33.1%
COc1ccc2oc3c(OC)c(OC)c(OC)cc3c(=O)c2c1	-11.3%	-21.6%	-4.95%	6%	12.6%	-15.8%
CN(C)C(C)(CO)CO	17.4%	-6.55%	0.65%	6.45%	9.2%	0.55%
O=c1c2ccccc2c(=O)c2c1c1c(=O)c3ccccc3c(=O)c1c1c(=O)c3ccccc3c(=O)c21	22.2%	9.65%	30.2%	29.6%	0.5%	22.4%
O=C1/C(=C\C=C\c2ccccc2)CCCC/C1=C\C=C\c1ccccc1	11.3%	-0.35%	-0.95%	5.95%	-1.4%	8.35%
CCCCOP(=O)(Nc1ccc([N+](=O)[O-])cc1)OCCCC	94.1% (active)	86.3% (active)	91.1% (active)	74% (active)	77.2% (active)	87.5% (active)
BrC(Br)(Br)Br	74% (active)	12.6%	31.8%	-19.6%	27.4%	57.2%
O=C1c2ccccc2S(=O)(=O)c2c1cccc2[N+](=O)[O-]	14.1%	-15.4%	3.6%	5.3%	-4.7%	15.7%
O=C(/C=C/c1ccc(OCc2ccccc2)cc1)c1cccc([N+](=O)[O-])c1	4.7%	6.35%	-5.85%	9.15%	-0.05%	12.2%
CC1=NN(C(=O)Cc2ccccc2)C(=O)/C1=C\c1ccc(O)cc1	-18.9%	-36.1%	-47.4%	-4.2%	-13.2%	-29.2%
COc1ccc(C(=O)NNC(=O)c2cccc3ccccc23)cc1	21.8%	-9.75%	9.7%	5.8%	16.6%	-3.6%
CC(C)(C(N)C(=O)O)C(N)C(=O)O (stereo not given)	16.4%	4.8%	-17.4%	-11.9%	-3.55%	-8.8%
COc1ccc(CC(C)NN)cc1 (stereo not given)	93% (active)	56.7%	50.2%	95.7% (active)	99.2% (active)	98.5% (active)
Cc1c(NC(=O)CSC(=S)N(C)C)c(=O)n(-c2ccccc2)n1C	-1.1%	-2.45%	-18.4%	6.75%	-35.8%	-53.4%
O=C(Nc1ccc(Br)cc1)C(Br)C(Br)c1ccccc1 (stereo not given)	98% (active)	97.7% (active)	98.6% (active)	96.7% (active)	97.8% (active)	97.9% (active)
C=C1C2CCC(C2)C1(C)CC/C=C(/C)CO (stereo not given) (tested in a mixture with another compound)	34.4% and 47.7%	9.65% and 7.15%	33.2% and 41.6%	20.2% and 7.3%	35.5% and 19.8%	16.4% and 26.4%
O=c1ccc(-c2ccc(-n3ccnc3)cc2)nn1CCO	-39.4%	-49.5%	-24.7%	-2.7%	-38%	-10.8%
COc1ccc2c(c1)c(COC(C)=O)c(C)c[n+]2[O-]	25.1%	28.8%	42.1%	16.6%	22.1%	52.9%
CN(Cc1ccccc1Cl)C(=O)Nc1cccc(Cl)c1	61.5%	78% (active)	80.7% (active)	80% (active)	86.7% (active)	90.2% (active)
